In PubChem BioAssay:
Values without a mark were called inactive. The list shows a part of the results. Calls of active or inactive are those of the source.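 The calls were made as follows, unless noted: active = signal rise of 40% or more at 20 µM, treated as a fluorescence artifact; inactive = the rest.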

Columns and labels:
[1] = Apaf-1 inhibitors, single-dose retest, confirmation, biochemical, fluorescence, DEVD-Rh110, 20 µM (AID 504614;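 active = mean inhibition of at least 40% at 20 µM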;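 also: plate controls were DMSO wells for no effect and DEVD-CHO caspase inhibitor control wells for full effect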); settings: reconstituted apoptosome, caspase-3 DEVD-Rh110 fluorescence; at 20 µM; active compounds read high
[2] = Rh110 fluorescence interference by putative Apaf-1 inhibitors, confirmation, artefact control for Apaf-1 inhibitor project, biochemical, 20 µM (AID 504615); settings: quenched caspase reaction, at 20 µM, active compounds read high
[3] = fluorescence interference of Apaf-1 inhibitor hits, dose response, artefact control for Apaf-1 inhibitor project (AID 588538; call rule not given here); settings: fluorescence interference counterscreen, Apaf-1 assay format
[4] = inhibition of Brca1/Bard1 split-luciferase complementation, confirmation, counter-screen for Mdm2/MdmX interaction inhibitor project, luminescence, single concentration (AID 504668; call rule not given here); settings: Brca1/Bard1 bimolecular luciferase complementation counterscreen, at 8 µM, active compounds read high

Structure (SMILES)	inhibition [1]	activation (fluorescence interference) [2] [%]	IC50 [3] [µM]	inhibition [4]
CCCCCCc1cc2cc(-c3nnc(-c4ccccc4)o3)c(=O)oc2cc1O	76% (active)	7.27	> 100	
CCCC[C@@H]1CN=C(N)N1CCc1cc(C(F)(F)F)cc(C(F)(F)F)c1	11.5%	3.05		
COc1ccc2sc(-c3ccccc3OC)c(-c3ccc(OCCN4CCCC4)cc3)c2c1	27.1%	6.49		
c1ccc2c(CCN3CCNC[C@H]3Cc3cccc4ccccc34)cccc2c1	24.8%	8.34		
Cc1[nH]n(-c2ccccc2)c(=O)c1/C=N/NC(=O)c1ccoc1C	62% (active)	-3.23	> 100	
COCC(C)OC(=O)c1c(N)n(CCCN2CCOCC2)c2nc3ccccc3nc12 (centres undefined)	12.4%	0.94		
CCOC(=O)N1CCC(NC(=O)C(C)n2c3ccccc3c3cnn(C)c(=O)c32)CC1 (centres undefined)	14%	17.6		
O=C(CN1CCN(S(=O)(=O)c2ccc3ccccc3c2)CC1)NC(=O)NC1CCCCC1	26.3%	20		
CC(C)CC[n+]1ccn(C2=C([O-])c3ccccc3C(=O)/C2=N\S(=O)(=O)c2ccccc2)c1	62.6% (active)	5.73	> 100	
COc1ccc(-c2nc3cc(C)ccn3c2NC2CCCCC2)cc1SC1CCCCC1	15.6%	-1.22		
CC(NC(=O)c1ccccc1SCC(=O)N1CCCC1)c1ccccc1 (centres undefined)	22.9%	-8.17		
COc1ccc(C(CNC(=O)c2ccc(S(=O)(=O)Nc3ccccc3F)cc2)N(C)C)cc1 (centres undefined)	43.8% (active)	-0.45	> 100	
CCCCCCCCCCOC(=O)Cn1c(COc2cccc(OC)c2)[n+](C)c2ccccc21	74.8% (active)	23	> 100	31.2% (active)
O=C(CCCN1CCc2[nH]c3ccc(F)cc3c2C1)c1ccc(F)cc1	65.3% (active)	4.85	> 100	
O=c1cc(N2CCCCC2)c(-c2ccccc2)nn1Cc1cccc(F)c1	18.3%	9.4		
CCOC(=O)C1CCN(C(=O)c2cccc(S(=O)(=O)N(CC)c3ccccc3)c2)CC1	27.8%	5.38		
C#CCOCCOCCOCCNc1nc(N2CCN(C(=O)CCCCCCCCCCNC(=O)Cn3cc(CCCCCN)nn3)CC2)nc(N2CCN(C(=O)CCCCCCCCCCNC(=O)[C@H](CO)n3cc(CCCSC)nn3)CC2)n1	60.8% (active)	4.21	> 100	
Cc1ccc(S(=O)(=O)N2CCN(C(=O)c3ccccc3-c3nc4ccccc4s3)CC2)c(C)c1	34.1%	4.66		
